In PubChem BioAssay AID652067 (The Scripps Research Institute Molecular Screening Center, 2013):
The campaign covered roughly 370,000 compounds. About 5,400 (1.5%) were called active. The sample holds actives, similar compounds and a random draw of the others, so the mix is not that of the screen. A number with no mark means an inactive call.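 How the source made its calls: active means activation above the mean of all tested compounds plus 3 SD (cut at about 5.5% in these data); inactive means the rest.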

test system: DAF-12 nuclear receptor (Haemonchus contortus); assay: H. contortus DAF-12 nuclear receptor activators, primary screen, cell-based, luminescence, HEK293, lit1-tk-luc reporter (AID 652067); settings: HEK293 hcDAF-12 lit1-tk-luc reporter, at 6.8 µM, active compounds read high, 0% DMSO, 100% Δ7-dafachronic acid;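 further: 100% = response to 3 µM Δ7-dafachronic acid high control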

Row | Structure (SMILES) | activation
1 | Cc1cc(=O)[nH]c(SCC(=O)Nc2ccc(Cl)cc2C)n1 | -1.08%
2 | CCOC(=O)[C@]12CCCCC/C=C\1N(Cc1ccc(OC)cc1)C(=O)[C@H]2CC(=O)NCc1ccc(C)o1 | -1.63%
3 | CCc1ccccc1NC(=O)NCCN1CCCCC1 | -0.86%
4 | COC(=O)c1c(NC(=O)COC(=O)[C@@H](NS(=O)(=O)c2ccccc2)C(C)C)sc2c1CCC2 | 1.86%
5 | COc1ccc(C(=O)CC(=O)c2ccc(C)cc2)c(O)c1 | -0.09%
6 | Cc1ccc(-n2cc3ccc([N+](=O)[O-])cc3n2)cc1 | 9.08% (active)
7 | NS(=O)(=O)c1ccc2nc(NC(=O)CS(=O)(=O)c3ccc(F)cc3)sc2c1 | 9.74% (active)
8 | Cc1cc(=O)oc(C)c1C(=O)NCCN(C)Cc1ccccc1 | -0.39%
9 | C/C(=N\OC(=O)c1ccccc1)c1c(C)nc2cc(C)ccn12 | -1.05%
10 | CCCCNc1cccc2c1S(=O)(=O)N[C@@H](C)CO2 | 2.03%
11 | CCCCn1c(N)c(N(CC(C)C)C(=O)c2cccc(S(=O)(=O)N3CCN(C(C)=O)CC3)c2)c(=O)[nH]c1=O | -1.13%
12 | C#CCN([C@H](C(=O)OC)C(C)CC)S(=O)(=O)c1ccccc1Br (stereo partly drawn) | -3.57%
13 | NC(N)=N/N=C/c1ccc(OCc2ccc(Cl)cc2Cl)cc1 | -1.35%
14 | CCCOc1ccc(C(=O)NCCc2ccccc2)cc1 | 7.01% (active)
15 | CCOCCCNC(=O)C(NC(=O)CNC(=O)c1ccccc1)c1ccc(C)cc1 (stereo not drawn) | -0.9%
16 | CN(CC(=O)Nc1ccc(Cl)cc1)CC(=O)Nc1cccc2ccccc12 | -0.93%
17 | COc1ccccc1OCc1nc2ccccc2s1 | 17.9% (active)
18 | COc1cccc(CN2C(=O)CCC2(C)C(=O)NC2CCCCCC2)c1 (stereo not drawn) | -2.09%
19 | NC(=O)Nc1ccccc1C(=O)NCCc1ccccc1 | 8.5% (active)
20 | CN[C@H]1C[C@H]2c3[nH]c4c(-c5ccccc5)cccc4c3CCN2C(=O)[C@H]1[C@H](C)O | 0.81%

Row | Structure (SMILES) | activation
21 | COc1ccc(S[C@]2(C(=O)N(C)C)CC(=O)N(c3ccc(OC)cc3)[C@@H]2c2ccc(OC)cc2)cc1 | -2.06%
22 | Cc1nc(NC(=O)C(C)(C)C)sc1[N+](=O)[O-] | -0.38%
23 | CCc1ccc(-c2cc(C(=O)NN3CCN(C)CC3)c3ccccc3n2)cc1 | 6.67% (active)
24 | Cc1c(C(N)=O)sc2ncn(CCOc3ccccc3)c(=O)c12 | -0.81%
25 | COc1cc(/C=C/C(=O)OCC(=O)NCCCc2ccccc2)ccc1O | -0.23%
26 | CCC1CCc2c(sc(NC(C)=O)c2C#N)C1 (stereo not drawn) | -0.54%
27 | N#Cc1ccc(OC[C@@H](O)CN2CCC(C(O)(c3ccccc3)c3ccccc3)CC2)c(F)c1 | 0.25%
28 | O=C(CCOc1ccccc1)NCc1ccccc1 | 0.79%
29 | CCN(CC)C(=O)CC[C@H]1CC[C@]2(CCCN(Cc3ccc(Cl)cc3)C2)O1 | -0.52%
30 | CC(C)(C)NC(=O)C(c1cccnc1)N(C(=O)c1cnco1)c1ccc(C(C)(C)C)cc1 (stereo not drawn) | -2.31%
31 | CCOC(=O)/C=C/c1ccccc1O | -0.51%
32 | Oc1cccc2ccc(/C=C/c3ccc(Br)s3)nc12 | 10.2% (active)
33 | Cc1nc2c(OCc3ccc(Cl)cc3Cl)cccn2c1N(C)CC1CC1 | -1.39%
34 | CCOC(=O)[C@@]12CCC3=C1N(CCC3)C(=O)[C@H](CC(=O)N1CCN(C(=O)c3ccco3)CC1)C2 | 0.92%
35 | COC(=O)[C@H](C(C)C)N1CCc2nnn(Cc3ccc(C)cc3)c2-c2ccccc2S1(=O)=O | -1.76%
36 | CCOC(=O)C1CSCCS(=O)(=O)N1Cc1ccc(Cl)cc1 (stereo not drawn) | -2.38%
37 | O=C1NC(Nc2nc3ccccc3s2)(C(F)(F)F)C(=O)N1C1CCCCC1 (stereo not drawn) | 2.82%
38 | O=C(NCc1ccc(F)cc1)C1CCN(C(=O)Nc2ccc(F)cc2)CC1 | -1.57%
39 | COc1cccc(NC(=O)CN(C)C(=O)CSC(=S)N2CCCC2)c1 | 0.17%
40 | CC(C)(C)C(=O)Nc1c(Br)c(C2CC2)nn1-c1ccccc1 | -0.94%

Row | Structure (SMILES) | activation
41 | Cc1ccc(NC(=O)CN2CCc3ccccc3C2)cc1C | -0.52%
42 | CC(=O)c1ccc(NC(=O)Cn2c(=O)oc3ccccc32)cc1 | -1.53%
43 | COc1ccccc1N1CCC(N2CCN(CC(C)(C)C)C(CCO)C2)CC1 (stereo not drawn) | -0.72%
44 | Cc1ccc(OC(=O)c2c(C)nn(-c3ccccc3)c2C)cc1 | 5.72% (active)
45 | Clc1cccc2c1C1CC2CCN1Cc1ccccc1 (stereo not drawn) | -1.68%
46 | CCCCNC(=O)C[C@H]1C(=O)N(Cc2ccc(OC)cc2)C2=CCCC[C@@]21C(=O)OCC | -4.06%
47 | Cn1c(SCC(=O)NC2CCCCC2)nnc1-c1cc2ccccc2o1 | -0.36%
48 | Cn1c(SCC(=O)N/N=C/c2ccc(O)c(O)c2)nc2ccccc21 | 0.79%
49 | O=C(NS(=O)(=O)c1cccs1)[C@H]1O[C@@H](n2ccc(=O)[nH]c2=O)[C@H](O)[C@@H]1O | 1.29%
50 | Cc1ccnc(NC(=O)CCNS(=O)(=O)c2ccc(C)c(C)c2)c1 | 9.81% (active)
51 | CC(=O)N1CCN(c2ccccc2NC(=S)NC(=O)c2cc3ccccc3o2)CC1 | 7.26% (active)
52 | CCc1nc(SCC(=O)Nc2ccccc2OC)n[nH]1 | -0.29%
53 | COc1cccc(CNC(=O)[C@H]2CCCN2C(=O)[C@H]2CCCN2C(=O)c2cc(F)cc(F)c2)c1 | -1.64%
54 | COC(=O)[C@]12C[C@H](CC(=O)NCCCCc3ccccc3)C(=O)N(Cc3ccc4c(c3)OCO4)C1=C[C@H](C(C)(C)C)O[C@@H]2C | 2.01%
55 | Cc1cc(C(=O)OC(C)C(=O)Nc2cccc(S(=O)(=O)N3CCOCC3)c2)c(C)o1 (stereo not drawn) | -0.06%
56 | NNC(=O)C1CCCn2c1nc1sc3c(c1c2=O)CCCC3 (stereo not drawn) | 8.63% (active)
57 | CC[C@H](C)[C@H]1CNC(=O)C(=O)N1CC1CCN(CCc2ccc(OC)c(OC)c2)CC1 | -1.29%
58 | C[n+]1ccccc1C1CCCC/C1=N\Nc1ccc([N+](=O)[O-])cc1[N+](=O)[O-] (stereo not drawn) | 6% (active)
